Drawing on PubChem BioAssay (NCATS), this text covers Potency for eight compounds.

“And” between values parts separate entries of the source, which are not always exact repeats. Identical values can stand only once. Inconclusive results are not listed. A structure can be active in one record and inactive in another. The source made the active and inactive calls. The call rests on the fitted dose curve; in most records, active means well fitted inhibition curve with a large enough effect; inconclusive means small, poorly fitted or top-dose-only effect; inactive means no such curve, though single readings can be large or run the other way.
Further: nearly all actives have a fitted effect of over 60% in size.
Potency means the concentration at half of the fitted maximal effect.

Sequence of Cytochrome P450 2D6 (Homo sapiens) (P10635 whole entry, looked up): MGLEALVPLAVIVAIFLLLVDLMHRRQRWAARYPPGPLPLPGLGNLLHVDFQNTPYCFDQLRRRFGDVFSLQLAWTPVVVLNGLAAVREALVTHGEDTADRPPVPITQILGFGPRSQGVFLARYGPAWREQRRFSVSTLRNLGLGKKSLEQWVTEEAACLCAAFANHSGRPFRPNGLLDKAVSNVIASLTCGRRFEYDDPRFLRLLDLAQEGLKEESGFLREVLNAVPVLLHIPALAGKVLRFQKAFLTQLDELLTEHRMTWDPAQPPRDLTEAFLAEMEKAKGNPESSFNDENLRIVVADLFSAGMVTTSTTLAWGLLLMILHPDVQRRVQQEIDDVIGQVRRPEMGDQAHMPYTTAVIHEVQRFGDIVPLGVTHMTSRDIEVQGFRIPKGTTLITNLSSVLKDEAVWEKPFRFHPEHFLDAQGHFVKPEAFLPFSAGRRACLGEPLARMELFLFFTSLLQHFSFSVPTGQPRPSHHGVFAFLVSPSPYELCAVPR
Sequence of Cytochrome P450 2C9 (Homo sapiens) (P11712 whole entry, looked up): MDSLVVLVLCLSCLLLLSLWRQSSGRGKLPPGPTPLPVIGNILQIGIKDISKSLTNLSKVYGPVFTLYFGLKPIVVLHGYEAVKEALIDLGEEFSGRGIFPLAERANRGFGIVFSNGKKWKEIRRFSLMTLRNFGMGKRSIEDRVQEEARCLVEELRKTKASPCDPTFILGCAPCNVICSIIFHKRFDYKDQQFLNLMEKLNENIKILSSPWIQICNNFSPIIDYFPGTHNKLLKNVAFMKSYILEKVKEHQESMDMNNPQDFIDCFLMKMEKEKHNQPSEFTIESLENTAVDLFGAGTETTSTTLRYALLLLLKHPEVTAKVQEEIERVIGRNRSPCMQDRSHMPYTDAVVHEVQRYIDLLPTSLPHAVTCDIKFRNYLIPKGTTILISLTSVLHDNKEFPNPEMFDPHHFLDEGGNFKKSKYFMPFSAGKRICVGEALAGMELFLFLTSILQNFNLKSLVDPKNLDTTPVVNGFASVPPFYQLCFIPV

The target in the first assay is Cytochrome P450 2C9 (Homo sapiens) (UniProt P11712). Briefly: qHTS Assay for Inhibitors and Substrates of Cytochrome P450 2C9 (AID 883). As to conditions: recombinant CYP2C9, luciferin-H luminescence, 60 min; series mostly up to 57.1 µM. Summed up:
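Signal: luciferase luminescence reporting luciferin produced by CYP2C9. Conditions: 10nM enzyme, Luciferin-H 100uM at KM, 25mM KPO4, 37C, 60 min NADPH-driven reaction. Reference: 57uM sulphaphenazole as 100% inhibition.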
(In general: Quantitative high-throughput screening tests each substance at several concentrations.)
With `Cc1ccc(Cl)c(Nc2ccccc2C(=O)O)c1Cl`, the Potency was 7.94 µM (active) and 1.26 µM (active).

Take `COc1cc2c(cc1OC)-c1cc(=Nc3c(C)cc(C)cc3C)n(C)c(=O)n1CC2`: the Potency is 1.26 µM (active).

In the case of `C[C@H](CS)C(=O)N1CCC[C@H]1C(=O)O`, the Potency entry is “inactive”.

Turning to `CN(C)CCN(Cc1cccs1)c1ccccn1`, the Potency result was “inactive”.

In the case of `COc1ccc2c(c1OC)C(=O)O[C@@H]2[C@H]1c2c(cc3c(c2OC)OCO3)CCN1C`, the Potency was 0.126 µM (active).

The target in a further assay is Cytochrome P450 2D6 (Homo sapiens) (UniProt P10635). Briefly: qHTS Assay for Inhibitors and Substrates of Cytochrome P450 2D6 (AID 891). As to conditions: recombinant CYP2D6, luciferin-ME EGE luminescence; series mostly up to 57.1 µM. Summed up:
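Luminescent read-out of luciferin formed by 5 nM human CYP2D6 demethylating 30 uM Luciferin-ME EGE (Km level) over 60 min at room temperature after NADPH regeneration addition. Data normalized to full inhibition by 1.43 uM quinidine.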
Turning to `C[C@H](CS)C(=O)N1CCC[C@H]1C(=O)O`, the Potency result was “inactive”.

Turning to `CCCCNc1c(C(=O)OCC)c(C)nc2c1cnn2CC`, the Potency result is “inactive and 199 nM (active)”.

Take `Cc1nc2sccn2c(=O)c1CCN1CCC(=C(c2ccc(F)cc2)c2ccc(F)cc2)CC1`: the Potency is 10 µM (active).

For the compound `CCCCCCCC/C=C\CCCCCCCC(=O)NCc1ccc(O)c(OC)c1`, the Potency was 3.16 µM (active).
